# Source: the supplement of paper PMC4466140
# B1: unnamed (peptide)
# chain: PKRRAPPPVPKKPSS
# Key:
# Assay in all cases: SPOT peptide array binding signal intensity (averaged, normalized) (arbitrary units (background-subtracted, floor 0; scale differs between SH3 domains)); higher = stronger binding of the SH3 domain to the peptide
# AgAbp1 = biological target: AgAbp1
# In short: (§1)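 Binding signal is given in arbitrary units that differ between domains and is the normalized, background-subtracted spot intensity averaged across replicates. Each GST-SH3 fusion from one of four yeast species was made in E. coli BL21(DE3), purified on glutathione Sepharose and incubated at 10 μg/ml overnight at 4°C on cellulose-bound synthetic 15-mer peptides in which cysteines were replaced by serines. Detection used anti-GST antibody, an HRP anti-mouse secondary and luminol, followed by imaging and Genespotter quantification.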
# AgBbc1 = biological target: AgBbc1
# In short: as §1
# AgBem1-D1 = biological target: AgBem1-D1
# In short: as §1
# AgBzz1-D1 = biological target: AgBzz1-D1
# In short: as §1
# AgBzz1-D2 = biological target: AgBzz1-D2
# In short: as §1
# AgCyk3 = biological target: AgCyk3
# In short: as §1
# AgFus1 = biological target: AgFus1
# In short: as §1
# AgHof1 = biological target: AgHof1
# In short: as §1
# AgHse1 = biological target: AgHse1
# In short: as §1
# AgLsb1 = biological target: AgLsb1
# In short: as §1
# AgLsb4 = biological target: AgLsb4
# In short: as §1
# AgMyo5 = biological target: AgMyo5
# In short: as §1
# AgNbp2 = biological target: AgNbp2
# In short: as §1
# AgRvs167 = biological target: AgRvs167
# In short: as §1
# AgSho1 = biological target: AgSho1
# In short: as §1
# AgSla1-D1-D2 = biological target: AgSla1-D1-D2
# In short: as §1
# AgSla1-D3 = biological target: AgSla1-D3
# In short: as §1
# CaAbp1-D1 = biological target: CaAbp1-D1
# In short: as §1
# CaAbp1-D2 = biological target: CaAbp1-D2
# In short: as §1
# CaBbc1 = biological target: CaBbc1
# In short: as §1
# CaBem1-D1 = biological target: CaBem1-D1
# In short: as §1
# CaBzz1-D1 = biological target: CaBzz1-D1
# In short: as §1
# CaBzz1-D2 = biological target: CaBzz1-D2
# In short: as §1
# CaCyk3 = biological target: CaCyk3
# In short: as §1
# CaFus1 = biological target: CaFus1
# In short: as §1
# CaHof1 = biological target: CaHof1
# In short: as §1
# CaHse1 = biological target: CaHse1
# In short: as §1
# CaLsb1 = biological target: CaLsb1
# In short: as §1
# CaLsb4 = biological target: CaLsb4
# In short: as §1
# CaMyo5 = biological target: CaMyo5
# In short: as §1
# CaNbp2 = biological target: CaNbp2
# In short: as §1
# CaRvs167 = biological target: CaRvs167
# In short: as §1
# CaRvs167-3 = biological target: CaRvs167-3
# In short: as §1
# CaSho1 = biological target: CaSho1
# In short: as §1
# CaSla1-D1-D2 = biological target: CaSla1-D1-D2
# In short: as §1
# CaSla1-D3 = biological target: CaSla1-D3
# In short: as §1
# ScAbp1 = biological target: ScAbp1
# In short: as §1
# ScBbc1 = biological target: ScBbc1
# In short: as §1
# ScBem1-D1 = biological target: ScBem1-D1
# In short: as §1
# ScBzz1-D1 = biological target: ScBzz1-D1
# In short: as §1
# ScBzz1-D2 = biological target: ScBzz1-D2
# In short: as §1
# ScCyk3 = biological target: ScCyk3
# In short: as §1
# ScFus1 = biological target: ScFus1
# In short: as §1
# ScHof1 = biological target: ScHof1
# In short: as §1
# ScHse1 = biological target: ScHse1
# In short: as §1
# ScLsb1 = biological target: ScLsb1
# In short: as §1
# ScLsb2 = biological target: ScLsb2
# In short: as §1
# ScLsb3 = biological target: ScLsb3
# In short: as §1
# ScLsb4 = biological target: ScLsb4
# In short: as §1
# ScMyo3 = biological target: ScMyo3
# In short: as §1
# ScMyo5 = biological target: ScMyo5
# In short: as §1
# ScNbp2 = biological target: ScNbp2
# In short: as §1
# ScPex13 = biological target: ScPex13
# In short: as §1
# ScRvs167 = biological target: ScRvs167
# In short: as §1
# ScSho1 = biological target: ScSho1
# In short: as §1
# ScSla1-D1-D2 = biological target: ScSla1-D1-D2
# In short: as §1
# ScSla1-D3 = biological target: ScSla1-D3
# In short: as §1
# SpAbp1-D1 = biological target: SpAbp1-D1
# In short: as §1
# SpBbc1 = biological target: SpBbc1
# In short: as §1
# SpBzz1-D1 = biological target: SpBzz1-D1
# In short: as §1
binder,measurement,setting,value
B1,SPOT peptide array binding signal intensity,AgAbp1,5860
same,SPOT peptide array binding signal intensity,AgBbc1,1440
same,SPOT peptide array binding signal intensity,AgBem1-D1,221
same,SPOT peptide array binding signal intensity,AgBzz1-D1,2030
same,SPOT peptide array binding signal intensity,AgBzz1-D2,987
same,SPOT peptide array binding signal intensity,AgCyk3,1
same,SPOT peptide array binding signal intensity,AgFus1,21.5
same,SPOT peptide array binding signal intensity,AgHof1,530
same,SPOT peptide array binding signal intensity,AgHse1,122
same,SPOT peptide array binding signal intensity,AgLsb1,784
same,SPOT peptide array binding signal intensity,AgLsb4,158
same,SPOT peptide array binding signal intensity,AgMyo5,73.5
same,SPOT peptide array binding signal intensity,AgNbp2,5620
same,SPOT peptide array binding signal intensity,AgRvs167,100
same,SPOT peptide array binding signal intensity,AgSho1,479
same,SPOT peptide array binding signal intensity,AgSla1-D1-D2,96
same,SPOT peptide array binding signal intensity,AgSla1-D3,856
same,SPOT peptide array binding signal intensity,CaAbp1-D1,2910
same,SPOT peptide array binding signal intensity,CaAbp1-D2,5120
same,SPOT peptide array binding signal intensity,CaBbc1,1940
same,SPOT peptide array binding signal intensity,CaBem1-D1,110
same,SPOT peptide array binding signal intensity,CaBzz1-D1,6700
same,SPOT peptide array binding signal intensity,CaBzz1-D2,5750
same,SPOT peptide array binding signal intensity,CaCyk3,142
same,SPOT peptide array binding signal intensity,CaFus1,188
same,SPOT peptide array binding signal intensity,CaHof1,0.5
same,SPOT peptide array binding signal intensity,CaHse1,788
same,SPOT peptide array binding signal intensity,CaLsb1,0.5
same,SPOT peptide array binding signal intensity,CaLsb4,2470
same,SPOT peptide array binding signal intensity,CaMyo5,2
same,SPOT peptide array binding signal intensity,CaNbp2,3070
same,SPOT peptide array binding signal intensity,CaRvs167,104
same,SPOT peptide array binding signal intensity,CaRvs167-3,7.5
same,SPOT peptide array binding signal intensity,CaSho1,93
same,SPOT peptide array binding signal intensity,CaSla1-D1-D2,3270
same,SPOT peptide array binding signal intensity,CaSla1-D3,1040
same,SPOT peptide array binding signal intensity,ScAbp1,3020
same,SPOT peptide array binding signal intensity,ScBbc1,651
same,SPOT peptide array binding signal intensity,ScBem1-D1,40
same,SPOT peptide array binding signal intensity,ScBzz1-D1,2560
same,SPOT peptide array binding signal intensity,ScBzz1-D2,83.5
same,SPOT peptide array binding signal intensity,ScCyk3,6
same,SPOT peptide array binding signal intensity,ScFus1,14
same,SPOT peptide array binding signal intensity,ScHof1,≤ 0
same,SPOT peptide array binding signal intensity,ScHse1,326
same,SPOT peptide array binding signal intensity,ScLsb1,488
same,SPOT peptide array binding signal intensity,ScLsb2,800
same,SPOT peptide array binding signal intensity,ScLsb3,4240
same,SPOT peptide array binding signal intensity,ScLsb4,78.5
same,SPOT peptide array binding signal intensity,ScMyo3,865
same,SPOT peptide array binding signal intensity,ScMyo5,436
same,SPOT peptide array binding signal intensity,ScNbp2,5110
same,SPOT peptide array binding signal intensity,ScPex13,560
same,SPOT peptide array binding signal intensity,ScRvs167,1250
same,SPOT peptide array binding signal intensity,ScSho1,1580
same,SPOT peptide array binding signal intensity,ScSla1-D1-D2,3720
same,SPOT peptide array binding signal intensity,ScSla1-D3,1510
same,SPOT peptide array binding signal intensity,SpAbp1-D1,1910
same,SPOT peptide array binding signal intensity,SpBbc1,144
same,SPOT peptide array binding signal intensity,SpBzz1-D1,2040
